Assay results from PubChem BioAssay (EPA / NIEHS).
Active and inactive are the calls of the source. The calls were made as follows: active = hit-call score of the fitted dose curve at least 0.9, where 1 is the maximum; inactive = score below 0.9.

Read-out: Human Leukocyte Antigen - DR isotype (HLADR), HLA-DRA (gene 3122)
Assay: BSK_3C_HLADR: BioMAP Diversity Plus: 3C Assay for Human Leukocyte Antigen - DR isotype (HLADR) Biomarker Activity (AID 2283019)
Conditions: primary human endothelial cells (HUVEC); actives raise or lower the signal
Summary of the method: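 HUVEC monoculture, HLA-DR measured by ELISA 24 h after chemical dosing. Fitted bidirectionally against DMSO baseline; parallel SRB staining assessed cytotoxicity, with 3C proliferation read by SRB at 48 h.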

Row | SMILES | outcome | AC50
1 | CC[C@H]1CC[C@H](NCc2cc3c(cc2OC)[C@H]2C[C@H]2C(=O)N3C)[C@H](c2ccccc2)N1 | inactive | 
2 | Oc1ccc2c(c1)-c1ccccc1C2 | inactive | 
3 | Cc1c(-c2cccnc2)c2ccccc2n1CCCCC(=O)O | inactive | 
4 | Cc1ccc(C)c(O)c1 | inactive | 
5 | CCCCC(CC)COC(=O)CCCCCCCCC(=O)OCC(CC)CCCC (centres undefined) | inactive | 
6 | Cc1ccc(S(=O)(=O)O)cc1C | inactive | 
7 | Cc1ccc(N)cc1O | inactive | 
8 | CCC(C)(C)C(=O)O[C@H]1C[C@@H](C)C=C2C=C[C@H](C)[C@H](CC[C@@H]3C[C@@H](O)CC(=O)O3)[C@H]21 |  | 25.8 µM (active)
9 | C[C@](N)(Cc1ccc(O)c(O)c1)C(=O)O | inactive | 
10 | CC(C)c1cccc(C(C)C)c1N1C(=O)c2ccc(O)cc2C1=O |  | 8.36 µM (active)
11 | CCCCCCCCCCCCCCCO |  | 31.4 µM (active)
12 | Cn1cnc([N+](=O)[O-])c1Sc1ncnc2nc[nH]c12 | inactive | 
13 | CC(O)CN(CCN(CC(C)O)CC(C)O)CC(C)O (centres undefined) | inactive | 
14 | CNCc1ccc(NC(=O)c2c[nH]c3c2C(=O)CCC3)cc1 | inactive | 
15 | Clc1nc(Cl)c(Cl)c(Cl)c1Cl |  | 31.2 µM (active)
16 | CCn1nc(Cc2ccccc2)cc1C1CCN(C[C@H]2C[C@H](N(C)[C@@H](C(=O)O)C(C)C)C[C@@H]2c2cccc(F)c2)CC1 | inactive | 
17 | O=C1CCCCCN1 | inactive | 
18 | COc1ccc(-n2nc(C(F)F)cc2-c2ccc(S(C)=O)cc2)cc1 (centres undefined) | inactive | 
19 | Cc1[nH]cnc1C[C@H]1CCc2c(C)c3ccccc3n2C1=O |  | 29.4 µM (active)
20 | O=C(O)c1cccc(N(Cc2cccnc2)c2ccc(OC(F)F)c(OC(F)F)c2)c1 |  | 9.02 µM (active)
21 | Fc1ccccc1[C@@H](F)COC1CCC(Nc2ncnc3[nH]ncc23)CC1 (some centres undefined) |  | 15.4 µM (active)
22 | CCNc1ccccc1 | inactive | 
23 | COc1ccc2sc(C(=O)Nc3nnn[nH]3)c(OC(C)C)c2c1 |  | 7.28 µM (active)
24 | CCOC(=O)COc1ccc2c(c1)CC(NCC(O)c1cccc(Cl)c1)CC2 (centres undefined) |  | 27.6 µM (active)
25 | COC(=O)c1ccccc1O | inactive | 
26 | CNS(=O)(=O)c1cc(C(=O)N2CCC(CCN3C4CCC3CC(n3c(C)nc5ccccc53)C4)(c3cccc(F)c3)CC2)c(Cl)cc1F (centres undefined) |  | 28.9 µM (active)
27 | O=c1n(CC2CO2)c(=O)n(CC2CO2)c(=O)n1CC1CO1 (centres undefined) |  | 21.5 µM (active)
28 | NC(=O)NO | inactive | 
29 | CN(C)c1ccc(Cc2ccc(N(C)C)cc2)cc1 |  | 31.8 µM (active)
